Hits are enriched below; roughly 3% of the tested compounds scored in any of these assays.
Tb PYK inh: qHTS of Trypanosoma Brucei Inhibitors. pyruvate kinase (Trypanosoma brucei), Q57TT1. Potency, µM (highest dose often 76.8 µM), actives largely listed as inhibitors. AID 624173, 2012. TbPYK enzyme, Kinase-Glo Plus ATP luminescence, 45 min. 0.12% of 410,000 active; further: nearly all actives have a fitted effect of over 50% in size
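Readout: single end-point luminescence (Kinase-Glo Plus, 10 min). Reaction conditions were TbPYK/substrate plus 130 uM ADP, 45 min at RT, pH 7.2 TEA buffer. No-enzyme wells served as controls, and data were normalized before concentration-response fitting.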
Sm TGR inh: qHTS Assay for the Inhibitors of Schistosoma Mansoni Peroxiredoxins. purified TGR, DTNB reduction, TNB absorbance 405 nm. 3% of 360,000 active. Potency, µM (highest dose often 114 µM), actives largely listed as inhibitors. Schistosoma mansoni thioredoxin glutathione reductase (TGR), Q962Y6; further: nearly all actives have a fitted effect of over 60% in size
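TGR 20 nM + NADPH 100 uM (dispensed conc.), cpd preinc 15 min RT; start with NADPH (500 uM addition) then DTNB (15 mM addition). Kinetic TNB absorbance, 405 nm filter. Four-parameter Hill fit across titration.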
LmPK inh: qHTS Assay for Inhibitors of Leishmania Mexicana Pyruvate Kinase (LmPK) | Q27686 | purified LmPK, Kinase-Glo ATP luminescence, 1 h | Potency, µM (doses to about 57.5 µM), actives largely listed as inhibitors | 0.37% of 290,000 active
Target sequence (Q27686 whole entry, looked up): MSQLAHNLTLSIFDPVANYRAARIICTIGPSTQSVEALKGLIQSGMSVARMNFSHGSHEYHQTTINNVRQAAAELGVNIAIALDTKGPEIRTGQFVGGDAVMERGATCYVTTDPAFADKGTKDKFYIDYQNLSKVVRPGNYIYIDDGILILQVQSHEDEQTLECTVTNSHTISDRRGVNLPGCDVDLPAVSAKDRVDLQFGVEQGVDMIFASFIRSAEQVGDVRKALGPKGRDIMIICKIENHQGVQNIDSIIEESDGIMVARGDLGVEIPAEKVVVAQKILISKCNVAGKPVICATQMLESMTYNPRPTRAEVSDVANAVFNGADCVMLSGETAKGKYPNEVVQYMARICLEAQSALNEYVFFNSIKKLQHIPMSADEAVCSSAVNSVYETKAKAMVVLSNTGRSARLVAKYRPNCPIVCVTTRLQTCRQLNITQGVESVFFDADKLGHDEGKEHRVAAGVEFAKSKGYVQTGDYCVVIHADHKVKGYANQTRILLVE
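ATP generated from ADP (0.1 mM) and PEP (0.5 mM) by 0.1 nM LmPK over 1 h at room temperature (pH 7.2 imidazole buffer) was detected by coupled luciferase luminescence. Values were normalized to uninhibited and no-enzyme wells.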
RE007 growth inh: qHTS Assay for Inhibitors of the HIV-1 protein Vpr. 0.21% of 360,000 active. Potency, µM (highest dose often 92.2 µM), hits mostly inhibitors. AID 651644, 2012. S. pombe RE007 Vpr strain, BacTiter-Glo ATP luminescence, 24 h; active means well fitted falling curve with a large enough effect; inconclusive means small, poorly fitted or top-dose-only effect; inactive means no such curve, though single readings can be large or run the other way; further: nearly all actives have a fitted effect of over 50% in size
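Fission yeast RE007 carrying one integrated HIV-1 vpr copy, seeded at OD 0.01 in PMG+AL medium with 23 nL pinned compound. Grown 24 h at 30 degrees; viability read by BacTiter-Glo luminescence after 5 min.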
Hits are given with their value; n = inactive; u = inconclusive; x = no result given. Unless noted, the call rests on the fitted dose curve; in most records, active means well fitted curve in the direction sought with a large enough effect; inconclusive means small, poorly fitted or top-dose-only effect, or another doubt; inactive means no such curve, though single readings can be large; an effect the other way counts as inactive or inconclusive.

SMILES	Tb PYK inh	Sm TGR inh	LmPK inh	RE007 growth inh
COc1cccc(C2c3c(oc4ccccc4c3=O)C(=O)N2CCCN2CCOCC2)c1OC (stereo not drawn)	n	x	x	n
CCOC(=O)c1c(-c2ccccc2)nc2ccccn12	n	n	n	17.8µM
COCCNC(=O)c1ccc(CS(=O)(=O)c2ccc(C)cc2)o1	n	35µM	n	n
Cc1ccc(Sc2cc(NCCCO)c([N+](=O)[O-])c3nonc23)cc1	n	3.55µM	n	n
CC(=O)n1cc(N(C(=O)CCl)c2ccc(C)cc2)c2ccccc21	n	0.71µM	n	n
CC(=O)OCCCNc1cc(Sc2ccc(Cl)cc2)c2nonc2c1[N+](=O)[O-]	n	3.16µM	n	n
Cc1ccc(-c2cc(-c3ccc(Cl)cc3)c(C#N)c(N)n2)o1	u	3.5µM	n	n
Clc1ccc(OCc2nnc(SCCN3CCCCC3)n2Cc2ccco2)cc1	n	25.1µM	n	n
CCS(=O)(=O)c1ncc(Cl)c(C(=O)N2CCN(c3cccc(Cl)c3)CC2)n1	n	7.1µM	x	x
Cc1nc(N2CCOCC2)[nH]c(=O)c1C(O)C(Cl)(Cl)Cl (stereo not drawn)	n	45µM	n	n
COc1cccc(C(c2c(O)cc(C)n(Cc3ccco3)c2=O)N2CCC(C)CC2)c1 (stereo not drawn)	n	11µM	x	x
COc1ccc(NC(=O)Nc2cccs2)cn1	n	13µM	n	n
COc1ccc(Cl)cc1NC(=O)c1c(NCc2ccc(C)o2)sc2c1CCCCC2	u	3.55µM	x	x
O=C(C[n+]1ccccc1)Nc1ccccc1Br	n	0.1µM	n	n
COc1ccccc1N1C(=O)CC(Sc2n[nH]c(-c3cccc(C)c3)n2)C1=O (stereo not drawn)	u	0.63µM	n	n
COCc1nc2cccnc2n1C1CCN(S(=O)(=O)N(C)C)CC1	n	n	x	x
Cc1ccc(S(=O)(=O)Cn2nnnc2C(C(C)C)N2CCSCC2)cc1 (stereo not drawn)	n	u	n	n
CCCCN1CC(C)(C)Oc2cccc(F)c2S1(=O)=O	n	x	x	n
CCN(C(=O)Cn1ncc2c1-c1cc(C)ccc1OC2)c1cc(Cl)ccc1OC	n	n	x	x
CC1CCC/C(=N\NS(=O)(=O)c2ccccc2)C1 (stereo not drawn)	n	u	n	n
O=C(O)c1ccccc1Oc1ccc(Oc2ccccc2)cc1	n	n	n	n
O=C(CC(O)(c1ccccc1)C(F)(F)C(F)F)c1cccs1 (stereo not drawn)	n	n	n	n
O=C(OCc1nc2ccc(Cl)cc2n1CCO)c1ccccc1	n	18µM	n	n
CC(C)N(C)c1ncnc2c1ncn2[C@H]1CN(Cc2ccc(Cl)cc2)C[C@@H](CO)O1	n	x	x	n
N#Cc1ccc(NC(=O)Nc2ccccc2Br)c2n[nH]nc12	n	x	x	x
SMILES	Tb PYK inh	Sm TGR inh	LmPK inh	RE007 growth inh
Cc1[nH]c2ccccc2c1C1C(c2ccccc2)=NN=C(C(C)C)N1O (stereo not drawn)	n	11.2µM	n	n
CCN1CCN(C(c2cccc(OC)c2)c2c(O)cc(C)n(Cc3ccco3)c2=O)CC1 (stereo not drawn)	n	5.6µM	x	x
COc1ccccc1N1CCN(C(=O)c2ccc(CS(=O)(=O)c3ccccc3OC)o2)CC1	n	28µM	n	n
O=C1CC(SCCc2nc3ccccc3[nH]2)C(=O)N1c1ccc(F)c(Cl)c1 (stereo not drawn)	n	x	x	28µM
COCCN1CCn2c(nc3cc(NC(=O)Cn4nc(C)c5ccccc5c4=O)ccc32)C1	n	25µM	n	n
O=C(O)c1[nH]c2ccc(Cl)cc2c1CC(=O)N1CCN(C(=O)c2ccco2)CC1	n	22µM	n	n
COc1cc2[nH]c(C(=O)N(C)Cc3ccccc3)cc2c(OC)c1OC	n	n	n	n
N#CC1(C#N)CC(C=O)=C(N)C1(C#N)CC(=O)c1ccc(F)cc1 (stereo not drawn)	n	20µM	n	n
COc1cc(CN2CCN(CCCc3ccccc3)C(CCO)C2)cc(OC)c1O (stereo not drawn)	n	20µM	n	n
CC[C@@H]1/C=C(\C)C[C@H](C)C[C@H](OC)[C@H]2O[C@@](O)(C(=O)C(=O)N3CCCC[C@H]3C(=O)O[C@H](/C(C)=C/[C@@H]3CC[C@H](Cl)[C@H](OC)C3)[C@H](C)[C@@H](O)CC1=O)[C@H](C)C[C@@H]2OC	n	x	x	x
c1ccc2c(c1)CCN(c1nc3cc4c(cc3s1)OCCO4)C2	n	n	22µM	u
CCn1c(=O)c([N+](=O)[O-])c(Cl)c2ccccc21	n	0.794µM	n	n
COc1cccc(CC2(CO)CCCN(Cc3ccc(CO)o3)C2)c1 (stereo not drawn)	n	n	n	n
O=C(c1ccncc1)N(Cc1ccco1)Cc1cc2ccccc2[nH]c1=O	n	n	n	n
CC(=O)NC(c1cc(F)c2cccnc2c1O)C(C)C (stereo not drawn)	x	n	x	x
O=S(=O)(c1ccc(NC(=S)Nc2ccc(OC(F)F)cc2)cc1)N1CCOCC1	n	44.7µM	n	n
O=C(NCc1ccc(F)cc1)c1cnc(N2CCCCC2)c2ccccc12	n	n	x	x
CCCC(=O)Nc1c2c(nn1-c1ccccc1)CSC2	n	n	n	n
Cc1cccc(-c2nnn3c2nc(NCCc2ccc(S(N)(=O)=O)cc2)c2cc(Cl)ccc23)c1	n	n	x	x
N#Cc1nc(COc2ccccc2F)oc1NCc1ccc(F)cc1	n	25µM	n	n
Cc1ccc(S(=O)(=O)/N=C(/Nc2ccc([N+](=O)[O-])cc2)c2ccccc2)cc1	n	n	n	n
COc1ccccc1CNC(=O)CCS(=O)(=O)c1cccs1	n	35.5µM	n	n
CCN1C(=O)/C(=C2/C=Cc3cc(C)ccc3N2CC)N(C)C1=S	u	n	14µM	n
CCOc1ccc(OCC)c(Nc2nc3ccc(Cl)cc3n3cnnc23)c1	n	n	x	x
CCOc1ccc(NC(=O)c2c(NCc3cccnc3)sc3c2CCC(C)C3)cc1 (stereo not drawn)	14.1µM	n	x	x
O=C(Nc1cc(C(F)(F)F)ccc1Cl)c1cnn(-c2ccccc2)c1-n1cccc1	n	n	x	x
Cc1ccc[n+](CC(=O)Nc2c(Cl)cc(Cl)cc2Cl)c1	n	n	n	n
CCc1ccc(N2CSC3=C(C#N)C(c4cccs4)CC(=O)N3C2)cc1 (stereo not drawn)	u	n	n	n
COc1ccc(NC2CC(=O)N(c3ccc(C(=O)O)cc3)C2=O)cc1 (stereo not drawn)	n	n	n	n
CCc1ccc(-c2nc(CS(=O)CC(=O)NCCCN3CCOCC3)c(C)o2)cc1 (stereo not drawn)	n	35µM	n	n
